Laboratory results: PubChem BioAssay (EPA / NIEHS)
The source made the active and inactive calls. How the source made its calls: active means hit-call score of the fitted dose curve at least 0.9, where 1 is the maximum; inactive means score below 0.9.

Key:
Conditions in all cases: mRNA level, 48 h; actives raise or lower the signal
[1] = read-out: matrix metalloproteinase-10 (MMP10), MMP10 (gene 4319); test: LTEA_HepaRG_MMP10: Life Technologies and Expression Analysis (LTEA) Assay for matrix metalloproteinase-10 (MMP10) using HepaRG (AID 2283517)
Outline: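 Transcript levels come from Fluidigm qRT-PCR normalized to three housekeeping genes, with curves fitted bidirectionally against 0.5% DMSO. Human HepaRG cells were dosed for 48 hours at concentrations up to 100 uM.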

MYC, MYC (gene 4609) = test: LTEA_HepaRG_MYC: Life Technologies and Expression Analysis (LTEA) Assay for MYC using HepaRG (AID 2283518)
Outline: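 Expression changes were scored by TaqMan qRT-PCR with ACTB, GAPDH and POLR2A normalization. Cultures in serum-free induction medium received duplicate 8-point concentration series, highest 100 uM, for 48 h; DMSO (0.5%) served as baseline.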

[2] = read-out: matrix metalloproteinase-3 (MMP3), MMP3 (gene 4314); test: LTEA_HepaRG_MMP3: Life Technologies and Expression Analysis (LTEA) Assay for matrix metalloproteinase-3 (MMP3) using HepaRG (AID 2283519)
Outline: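 qRT-PCR read-out of MMP3 mRNA (normalised to three housekeeping genes) in HepaRG liver cells after 48 h chemical exposure; 8-point half-log series, top 100 uM, 0.5% DMSO vehicle. Bidirectional curve fitting against DMSO baseline.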

[3] = read-out: Paternally Expressed 10 (PEG10), PEG10 (gene 23089); test: LTEA_HepaRG_PEG10: Life Technologies and Expression Analysis (LTEA) Assay for Paternally Expressed 10 (PEG10) using HepaRG (AID 2283520);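 on AC50: PEG10 transcript by qRT-PCR normalised to ACTB GAPDH and POLR2A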
Outline: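 qRT-PCR read-out: PEG10 mRNA normalised to three housekeeping genes, fitted bidirectionally against 0.5% DMSO vehicle. HepaRG cells received test chemicals for 48 h in serum-free induction medium, 8 points, top 100 uM, half-log steps.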

[4] = read-out: Nuclear factor NF-kappa-B p105 subunit (Homo sapiens) (UniProt P19838); test: LTEA_HepaRG_NFKB1: Life Technologies and Expression Analysis (LTEA) Assay for Nuclear Factor Kappa B Subunit 1 (NFKB1) using HepaRG (AID 2283521)
Outline: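 Differentiated human HepaRG cells in serum-free induction medium with 0.5% DMSO were exposed for 48 h to eight half-log concentrations, top 100 uM, in duplicate. NFKB1 mRNA measured by Fluidigm TaqMan qRT-PCR, normalised to ACTB, GAPDH and POLR2A; bidirectional fit versus DMSO.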

[5] = read-out: Protein phosphatase 2A (PPP2R4), PTPA (gene 5524); test: LTEA_HepaRG_PPP2R4: Life Technologies and Expression Analysis (LTEA) Assay for Protein phosphatase 2A (PPP2R4) using HepaRG (AID 2283522)
Outline: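 HepaRG, 48 h exposure, 8-pt half-log series from 100 uM, 0.5% DMSO vehicle, duplicates. Readout: PPP2R4 mRNA, Fluidigm qRT-PCR, housekeeping-normalized. Bidirectional curve fit vs DMSO baseline.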

[6] = read-out: Phosphatase and tensin (PTEN), PTEN (gene 5728); test: LTEA_HepaRG_PTEN: Life Technologies and Expression Analysis (LTEA) Assay for Phosphatase and tensin (PTEN) using HepaRG (AID 2283523)
Outline: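 HepaRG, 48 h exposure, 8-pt half-log series from 100 uM top, 0.5% DMSO vehicle, duplicates. Readout: Fluidigm qRT-PCR of PTEN transcript; housekeeping normalization (ACTB, GAPDH, POLR2A). Gain or loss fitted relative to DMSO baseline.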

[7] = read-out: solute carrier (SLC22A1), SLC22A1 (gene 6580); test: LTEA_HepaRG_SLC22A1: Life Technologies and Expression Analysis (LTEA) Assay for solute carrier (SLC22A1) using HepaRG (AID 2283524)
Outline: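 qRT-PCR readout (TaqMan, Fluidigm arrays) of SLC22A1 transcript, normalized to three housekeeping genes; bidirectional curve fit relative to 0.5% DMSO vehicle. Differentiated human HepaRG cells, 48 h chemical exposure, top concentration 100 uM, half-log steps, eight points.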

[8] = read-out: Pyruvate Dehydrogenase Kinase 4 (PDK4), PDK4 (gene 5166); test: LTEA_HepaRG_PDK4: Life Technologies and Expression Analysis (LTEA) Assay for Pyruvate Dehydrogenase Kinase 4 (PDK4) using HepaRG (AID 2283525)
Outline: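 HepaRG (human liver line), 48 h chemical exposure, 8-pt half-log CRC top 100 uM, 0.5% DMSO vehicle, duplicates. Readout: TaqMan qRT-PCR of PDK4 mRNA, housekeeping-normalized; gain/loss fit relative to DMSO baseline.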

[9] = read-out: NAD(P)H dehydrogenase [quinone] 1 (NQO1), NQO1 (gene 1728); test: LTEA_HepaRG_NQO1: Life Technologies and Expression Analysis (LTEA) Assay for NAD(P)H dehydrogenase [quinone] 1 (NQO1) using HepaRG (AID 2283526)
Outline: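 qRT-PCR read-out (Fluidigm TaqMan), normalized to three housekeeping genes, after 48 h chemical exposure of HepaRG cells. Concentrations: eight points, top 100 uM, half-log steps, 0.5% DMSO vehicle. Gain or loss of signal fitted relative to DMSO.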

[10] = read-out: Nuclear factor erythroid 2-related factor 2 (Homo sapiens) (UniProt Q16236); test: LTEA_HepaRG_NFE2L2: Life Technologies and Expression Analysis (LTEA) Assay for Nuclear factor erythroid 2-related factor 2 (NFE2L2) Transcription Factor using HepaRG (AID 2283527)
Outline: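 HepaRG, 48 h dosing, 8-pt half-log series from 100 uM in 0.5% DMSO, duplicates. Read-out: NFE2L2 mRNA by qRT-PCR (ACTB/GAPDH/POLR2A normalization). Bidirectional curve fit vs DMSO baseline.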

[11] = read-out: succinate dehydrogenase complex iron sulfur subunit B (SDHB), SDHB (gene 6390); test: LTEA_HepaRG_SDHB: Life Technologies and Expression Analysis (LTEA) Assay for succinate dehydrogenase complex iron sulfur subunit B (SDHB) using HepaRG (AID 2283528)
Outline: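 HepaRG cells (~100,000/well, plated 48 h) exposed in duplicate for 48 h in serum-free induction medium to 8-point half-log series from 100 uM in 0.5% DMSO; mRNA by qRT-PCR normalised to ACTB, GAPDH, POLR2A; bidirectional fit versus DMSO.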

[12] = read-out: Signal transducer and activator of transcription 3 (Homo sapiens) (UniProt P40763); test: LTEA_HepaRG_STAT3: Life Technologies and Expression Analysis (LTEA) Assay for Signal transducer and activator of transcription (STAT3) using HepaRG (AID 2283529)
Outline: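 HepaRG, 48 h exposure, 8-pt half-log series (top 100 uM), 0.5% DMSO vehicle, duplicates. Readout: STAT3 transcript by Fluidigm qRT-PCR, housekeeping-normalized; bidirectional fit vs DMSO baseline.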

[13] = read-out: solute carrier (SLCO1B1), SLCO1B1 (gene 10599); test: LTEA_HepaRG_SLCO1B1: Life Technologies and Expression Analysis (LTEA) Assay for solute carrier (SLCO1B1) using HepaRG (AID 2283530)
Outline: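 Human HepaRG cultures treated for 48 h with an eight-concentration half-log series topping at 100 uM; SLCO1B1 measured by qRT-PCR and fitted bidirectionally relative to DMSO.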

[14] = read-out: sulfotransferase 2A1 (SULT2A1), SULT2A1 (gene 6822); test: LTEA_HepaRG_SULT2A1: Life Technologies and Expression Analysis (LTEA) Assay for sulfotransferase 2A1 (SULT2A1) using HepaRG (AID 2283531)
Outline: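 Gene-expression endpoint in a human liver cell line: SULT2A1 mRNA change after 48 h chemical treatment, curves fitted in both directions relative to 0.5% DMSO vehicle. Concentrations spanned eight half-log steps from 100 uM.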

[15] = read-out: Transforming Growth Factor (TGFA), TGFA (gene 7039); test: LTEA_HepaRG_TGFA: Life Technologies and Expression Analysis (LTEA) Assay for Transforming Growth Factor (TGFA) using HepaRG (AID 2283532)
Outline: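 qRT-PCR read-out of TGFA transcript, normalized to three housekeeping genes, fitted bidirectionally against 0.5% DMSO baseline. Human HepaRG cultures received chemicals for 48 h at eight half-log concentrations, top 100 uM.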

[16] = read-out: Transforming Growth Factor (TGFB1), TGFB1 (gene 7040); test: LTEA_HepaRG_TGFB1: Life Technologies and Expression Analysis (LTEA) Assay for Transforming Growth Factor (TGFB1) Transporter using HepaRG (AID 2283533)
Outline: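 Eight-point concentration-response (max 100 uM, half-log) in HepaRG under serum-free induction conditions, 48 h. TGFB1 mRNA by qRT-PCR, housekeeping-normalized.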

TIMP1, TIMP1 (gene 7076) = test: LTEA_HepaRG_TIMP1: Life Technologies and Expression Analysis (LTEA) Assay for TIMP1 using HepaRG (AID 2283534)
Outline: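 TIMP1 induction or repression in HepaRG cells after 48 h chemical exposure (eight concentrations, highest 100 uM), assessed by normalized qRT-PCR with bidirectional fitting to DMSO controls.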

[17] = read-out: Tumor necrosis factor receptor 1 (TNFRSF1A), TNFRSF1A (gene 7132); test: LTEA_HepaRG_TNFRSF1A: Life Technologies and Expression Analysis (LTEA) Assay for Tumor necrosis factor receptor 1 (TNFRSF1A) using HepaRG (AID 2283535)
Outline: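 Assay uses 48 h chemical treatment of differentiated HepaRG monolayers, tested in duplicate at eight concentrations from 100 uM downward in 0.5% DMSO. mRNA is normalized to ACTB, GAPDH and POLR2A, with induction or suppression fitted relative to vehicle.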

[18] = read-out: Thyroid Hormone Responsive (THRSP), THRSP (gene 7069); test: LTEA_HepaRG_THRSP: Life Technologies and Expression Analysis (LTEA) Assay for Thyroid Hormone Responsive (THRSP) using HepaRG (AID 2283536)
Outline: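 qRT-PCR read-out (Fluidigm TaqMan), housekeeping-normalized (ACTB/GAPDH/POLR2A). HepaRG, 48 h chemical exposure, 8-pt half-log series from 100 uM in 0.5% DMSO, duplicates. Bidirectional curve fit vs 0.5% DMSO baseline.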

Measured: AC50

Sequence of Signal transducer and activator of transcription 3 (Homo sapiens) (P40763 whole entry, looked up): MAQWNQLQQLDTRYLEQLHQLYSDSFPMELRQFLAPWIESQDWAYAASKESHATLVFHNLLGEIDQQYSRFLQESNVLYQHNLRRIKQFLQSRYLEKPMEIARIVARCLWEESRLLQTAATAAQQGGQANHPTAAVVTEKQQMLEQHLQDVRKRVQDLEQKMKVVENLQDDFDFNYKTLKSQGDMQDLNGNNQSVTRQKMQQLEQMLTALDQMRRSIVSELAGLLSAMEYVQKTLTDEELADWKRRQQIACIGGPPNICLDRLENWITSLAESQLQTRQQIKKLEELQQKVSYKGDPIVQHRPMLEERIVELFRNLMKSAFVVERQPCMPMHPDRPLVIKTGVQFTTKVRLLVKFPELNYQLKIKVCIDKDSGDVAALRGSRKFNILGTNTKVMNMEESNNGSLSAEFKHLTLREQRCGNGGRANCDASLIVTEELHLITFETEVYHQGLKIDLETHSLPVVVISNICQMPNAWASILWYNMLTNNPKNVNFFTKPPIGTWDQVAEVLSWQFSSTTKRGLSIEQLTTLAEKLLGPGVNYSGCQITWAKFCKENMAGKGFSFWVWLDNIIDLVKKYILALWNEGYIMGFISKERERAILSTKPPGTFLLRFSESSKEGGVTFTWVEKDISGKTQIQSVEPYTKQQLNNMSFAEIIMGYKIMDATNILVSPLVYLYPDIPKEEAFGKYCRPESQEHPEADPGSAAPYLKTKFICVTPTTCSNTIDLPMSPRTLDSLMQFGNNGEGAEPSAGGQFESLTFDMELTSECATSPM
Sequence of Nuclear factor erythroid 2-related factor 2 (Homo sapiens) (Q16236 whole entry, looked up): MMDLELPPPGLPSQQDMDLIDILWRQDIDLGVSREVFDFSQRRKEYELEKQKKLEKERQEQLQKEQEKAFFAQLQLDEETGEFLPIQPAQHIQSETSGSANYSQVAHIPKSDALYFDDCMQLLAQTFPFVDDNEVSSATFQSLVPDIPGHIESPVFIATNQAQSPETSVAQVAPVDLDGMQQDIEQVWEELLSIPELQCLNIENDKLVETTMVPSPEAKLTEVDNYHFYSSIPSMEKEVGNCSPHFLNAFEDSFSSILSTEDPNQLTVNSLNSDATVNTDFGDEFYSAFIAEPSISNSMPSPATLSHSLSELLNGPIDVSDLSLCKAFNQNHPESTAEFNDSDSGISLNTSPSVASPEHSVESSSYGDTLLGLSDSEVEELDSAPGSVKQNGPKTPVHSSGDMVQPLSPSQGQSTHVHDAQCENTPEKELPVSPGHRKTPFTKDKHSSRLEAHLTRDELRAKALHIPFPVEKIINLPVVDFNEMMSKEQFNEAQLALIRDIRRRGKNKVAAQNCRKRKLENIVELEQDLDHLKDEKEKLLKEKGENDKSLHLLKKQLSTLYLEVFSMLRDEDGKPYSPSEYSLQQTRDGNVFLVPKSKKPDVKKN
Sequence of Nuclear factor NF-kappa-B p105 subunit (Homo sapiens) (P19838 whole entry, looked up): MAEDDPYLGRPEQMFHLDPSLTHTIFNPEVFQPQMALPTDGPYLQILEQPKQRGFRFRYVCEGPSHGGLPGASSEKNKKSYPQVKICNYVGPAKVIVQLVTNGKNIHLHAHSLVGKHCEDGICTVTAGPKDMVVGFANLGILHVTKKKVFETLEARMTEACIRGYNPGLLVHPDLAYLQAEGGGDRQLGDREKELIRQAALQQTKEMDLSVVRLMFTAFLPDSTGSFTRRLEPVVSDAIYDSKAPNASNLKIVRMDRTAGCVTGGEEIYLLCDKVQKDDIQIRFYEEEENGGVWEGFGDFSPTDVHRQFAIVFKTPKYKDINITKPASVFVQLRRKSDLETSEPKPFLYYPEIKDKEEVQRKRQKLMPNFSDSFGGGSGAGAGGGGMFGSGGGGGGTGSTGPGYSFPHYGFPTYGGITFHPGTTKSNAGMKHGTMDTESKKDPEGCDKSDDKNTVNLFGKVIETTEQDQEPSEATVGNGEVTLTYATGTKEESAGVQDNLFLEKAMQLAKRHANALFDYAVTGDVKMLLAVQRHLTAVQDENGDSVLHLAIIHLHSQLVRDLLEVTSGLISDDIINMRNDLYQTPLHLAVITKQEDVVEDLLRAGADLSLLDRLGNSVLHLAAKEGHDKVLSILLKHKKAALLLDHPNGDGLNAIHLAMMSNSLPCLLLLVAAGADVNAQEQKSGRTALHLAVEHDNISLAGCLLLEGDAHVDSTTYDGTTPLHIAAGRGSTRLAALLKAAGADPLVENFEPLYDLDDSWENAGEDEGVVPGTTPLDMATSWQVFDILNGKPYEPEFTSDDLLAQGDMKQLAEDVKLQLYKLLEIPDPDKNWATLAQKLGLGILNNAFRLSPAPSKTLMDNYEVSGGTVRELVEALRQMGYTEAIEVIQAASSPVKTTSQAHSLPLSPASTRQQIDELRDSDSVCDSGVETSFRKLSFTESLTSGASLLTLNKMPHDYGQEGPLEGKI

CCN(C(=O)c1cc(C)cc(OC[C@H](C)Nc2ccncc2)c1)C(C)C
active: [1] 33.8 µM | [7] 33.8 µM | [8] 53.7 µM | [17] 0.172 µM | [18] 6.4 µM
inactive: MYC, MYC (gene 4609) | [2] | [3] | [4] | [5] | [6] | [9] | [10] | [11] | [12] | [13] | [14] | [15] | [16] | TIMP1, TIMP1 (gene 7076)

CCOCCO
inactive: [1] | MYC, MYC (gene 4609) | [2] | [3] | [4] | [5] | [6] | [7] | [8] | [9] | [10] | [11] | [12] | [13] | [14] | [15] | [16] | TIMP1, TIMP1 (gene 7076) | [17] | [18]

CCc1cc(SCc2sc(-c3ccc(C(F)(F)F)cc3)nc2CN2CCN(c3ccc(OC)cc3)CC2)ccc1OCC(=O)O
active: [1] 7.31 µM | MYC, MYC (gene 4609) 7.43 µM | [3] 93.6 µM | [4] 91 µM | [5] 22.4 µM | [6] 24.6 µM | [7] 8.47 µM | [8] 92.2 µM | [9] 8.39 µM | [10] 91.8 µM | [11] 93.7 µM | [12] 93.3 µM | [13] 7.63 µM | [14] 5.72 µM | [15] 6.99 µM | [16] 28.9 µM | TIMP1, TIMP1 (gene 7076) 94 µM | [17] 5 µM
inactive: [2] | [18]

CN(C)c1ccc(Cc2ccc(N(C)C)cc2)cc1
active: [2] 50 µM | [3] 37.3 µM | [18] 19.5 µM
inactive: [1] | MYC, MYC (gene 4609) | [4] | [5] | [6] | [7] | [8] | [9] | [10] | [11] | [12] | [13] | [14] | [15] | [16] | TIMP1, TIMP1 (gene 7076) | [17]

CC(C)=CCCC(C)CCO (stereo not given)
inactive: [1] | MYC, MYC (gene 4609) | [2] | [3] | [4] | [5] | [6] | [7] | [8] | [9] | [10] | [11] | [12] | [13] | [14] | [15] | [16] | TIMP1, TIMP1 (gene 7076) | [17] | [18]

O=C(O)CCN(C1(C(=O)NO)CCCC1)S(=O)(=O)c1ccc(Oc2ccc(F)cc2)cc1
inactive: [1] | MYC, MYC (gene 4609) | [2] | [3] | [4] | [5] | [6] | [7] | [8] | [9] | [10] | [11] | [12] | [13] | [14] | [15] | [16] | TIMP1, TIMP1 (gene 7076) | [17] | [18]
